We go through 44 compounds from PubChem BioAssay AID1362 (SRMLSC, 2008).

This assay can be described thus: growth inhibition of WT strain, primary screen, mitochondrial fusion inhibitor project, WT and mutant strains, chemical genetic (AID 1362). The following applies: mitochondrial fusion phenotypic screen, at 10 µM.
Setting [1] is: WT strain, growth inhibition, stronger effect = higher value.

The campaign covered roughly 190,000 compounds. About 4,000 (2.1%) were called active. The sample holds actives, similar compounds and a random draw of the others, so the mix is not that of the screen. Rule as the data show it: active = inhibition above about 58%; inactive = the rest, inconclusive results apart; tested in S. cerevisiae.

As a reminder, the inhibition is the drop in the measured response relative to a control, in per cent. Turning to `Cc1nn(-c2ccccc2)c(Cl)c1/C=C/C(=O)c1ccc(O)cc1`, the inhibition is, setting by setting: under setting [1], -8.06% (inactive); (mutant strain inhibition) 3.09%.
With `COc1ccc(NC(=O)COc2ccc(C(=O)OCC(=O)N(C)C3CCS(=O)(=O)C3)cc2OC)cc1` (stereo not drawn), the inhibition runs as follows: under setting [1], -3.64% (inactive); (mutant strain inhibition) 1.53%.
Regarding `O=C(c1ccc(C(F)(F)F)cc1)C1CCCN(C(=O)c2csnn2)C1` (stereo not drawn), the inhibition is, setting by setting: under setting [1], 7.52% (inactive); (mutant strain inhibition) 10.7%.
The corresponding values for `Clc1ccc(COn2c(-c3ccc(Cl)cc3Cl)nc3ncccc32)cc1` are 73.2% (active) and 48.6%.
The corresponding values for `CC(C)c1ccc(OCC(O)Cn2cnc3ccccc32)cc1` (stereo not drawn) are 95.7% (active) and 0.12%.
As for `O=[N+]([O-])c1ccc2[nH]c3c(c2c1)CCCC3O` (stereo not drawn), the inhibition is -3.98% (inactive) under setting [1] and 12% (mutant strain inhibition).
As to `Fc1ccc(N2CCN(Cc3cnc(Oc4ccc(Br)cc4)s3)CC2)cc1`, the inhibition was 59% (active) under setting [1] and 34% (mutant strain inhibition).
The corresponding values for `c1ccc2sc(NN=C3CCCC3)nc2c1` are 1.96% (inactive) and -13.6%.
In the case of `COc1ccc(C2CC(c3cccs3)=NN2C(=O)CSc2nncs2)cc1OC` (stereo not drawn), the inhibition by setting is: under setting [1], -1.36% (inactive); (mutant strain inhibition) -8.65%.
`CC1(C)C2CCC1(C)C(OC(=O)CCn1ccnc1)C2` (stereo not drawn): the inhibition is -4.41% (inactive) under setting [1] and -8.76% (mutant strain inhibition).
On the same counts, the results for `CC(C)C1Nc2c(C(=O)O)cccc2C(Nc2ccccc2C(=O)O)C1(C)C` (stereo not drawn) are -8.7% (inactive) and -3.34%.
On the same counts, the results for `S=C(NCCc1ccccc1)N1CCCCC1` are 8.05% (inactive) and 12.7%.
On the same counts, the results for `COc1ccc2c(c1)CCc1c(C(=O)N3CCCC3)noc1-2` are -10.3% (inactive) and -6.91%.
`O=C(NC1CC1)C1CCCN(C(=O)NC2CCCCC2)C1` (stereo not drawn): the inhibition is, setting by setting: under setting [1], -6.93% (inactive); (mutant strain inhibition) -6.42%.
`COc1ccc(Cn2c(-c3ccc(Cl)cc3)c[n+]3ccccc23)cc1`: the inhibition is 65.1% (active) under setting [1] and 49.9% (mutant strain inhibition).
The corresponding values for `Cc1cccc(C)c1OCC(O)CN1CCCCC1` (stereo not drawn) are -0.96% (inactive) and 0.39%.
On the same counts, the results for `COc1ccccc1CSc1nc2ccccc2[nH]1` are -4.85% (inactive) and -2.06%.
On the same counts, the results for `CSC1=N/C(=C\c2ccc3c(c2)OCO3)C(=O)S1` are 6.07% (inactive) and -0.28%.
As for `COc1cc(/C=N/Nc2ccc(C)cc2)cc(Br)c1O`, the inhibition is 15.8% (inactive) under setting [1] and 37.7% (mutant strain inhibition).
On the same counts, the results for `O=c1c2ccccc2nc2n1C1(CCCCC1)Cc1ccccc1-2` are 61.2% (active) and 9.31%.
With `C/C(=N/Nc1ccc(Cl)cc1)c1cnnc(-c2ccccc2)n1`, the inhibition was 9.51% (inactive) under setting [1] and 20.8% (mutant strain inhibition).
On the same counts, the results for `S=C(NCc1ccco1)Nc1ccc2c(c1)OCCO2` are -2.47% (inactive) and 9.66%.
On to `Cc1ccc(OCC(=O)N/N=C\c2ccco2)c(C)c1`, for which the inhibition is 8.35% (inactive) under setting [1] and 16.3% (mutant strain inhibition).
On the same counts, the results for `CCN(CC)S(=O)(=O)c1ccc(Cl)c(NC(=O)c2ccncc2)c1` are -7.6% (inactive) and -15.4%.
On the same counts, the results for `CCOc1c(Cl)cc(/C=N/O)cc1OC` are -6.94% (inactive) and -20.7%.
Consider `CCC(C(=O)Nc1ccc2c(c1)OCCO2)c1ccccc1` (stereo not drawn), for which the inhibition under setting [1] was -3.34% (inactive) and the inhibition (mutant strain inhibition) is -11.8%.
Turning to `Cc1cc(C(F)F)n2nc(C(=O)Nc3ccc(S(=O)(=O)NC45CC6CC(CC(C6)C4)C5)cc3)nc2n1`, the inhibition was -1.63% (inactive) under setting [1] and -19.6% (mutant strain inhibition).
For the compound `Cc1cccc(-c2ncc(CN3CCC(CO)(CCCc4ccccc4)CC3)cn2)c1`, the inhibition is, setting by setting: under setting [1], 84.8% (active); (mutant strain inhibition) 70.5%.
The corresponding values for `CCCOc1ccc(N/C=C/C(=O)C(C)(C)C)cc1` are -11.3% (inactive) and -8.28%.
The corresponding values for `COCCn1c(CN(Cc2ccccc2)Cc2ccccc2)nc2c1c(=O)n(C)c(=O)n2C` are 13% (inactive) and -1.28%.
On the same counts, the results for `CC(Nc1nc(N2CCOCC2)nc2ccccc12)c1ccccc1` (stereo not drawn) are 7.41% (inactive) and -4.07%.
Turning to `O=C(O)c1cccc(NC(=S)N/N=C/c2c[nH]c3ccccc23)c1`, the inhibition runs as follows: under setting [1], -10.2% (inactive); (mutant strain inhibition) 4.36%.
The corresponding values for `OC(CN=c1sc2ccccc2n1CC(O)COc1ccccc1)COc1ccccc1` (stereo not drawn) are 74.3% (active) and 39.9%.
On to `C=CCc1cccc2cc(C(=O)NC3CCCC3)c(=O)oc12`, for which the inhibition was 3.26% (inactive) under setting [1] and 9.03% (mutant strain inhibition).
In the case of `COC(=O)C1=C(Nc2ccc(C)cc2)C=C(C)C(C(=O)OC)C1c1ccc(F)cc1` (stereo not drawn), the inhibition was 72.8% (active) under setting [1] and -7.13% (mutant strain inhibition).
On the same counts, the results for `CC(c1ccco1)N(C(=O)c1ccc(S(=O)(=O)N2CCCCC2)cc1)c1ccccn1` (stereo not drawn) are 4.63% (inactive) and -4.51%.
As to `COC(=O)C1=C(C(=O)c2ccc(C)cc2)C(c2ccccc2)n2nnnc2N1` (stereo not drawn), the inhibition is 11.5% (inactive) under setting [1] and 4.37% (mutant strain inhibition).
On the same counts, the results for `COc1ccc(CN(C)C(=S)Nc2ccc(Cl)cc2Cl)cc1` are 22.4% (inactive) and 21.9%.
The corresponding values for `O=C(O)C1CC=CCC1C(=O)Nc1ccccc1C(=O)N1CCN(c2ccccc2)CC1` (stereo not drawn) are -12.3% (inactive) and -3.47%.
Consider `OCC1(CCOc2ccccc2)CCN(Cc2cn[nH]c2-c2ccccc2)CC1`, for which the inhibition was 15.8% (inactive) under setting [1] and -2.31% (mutant strain inhibition).
On the same counts, the results for `CCOC(=O)N1CCN(C(=O)Cn2cnc3ccccc3c2=O)CC1` are -8.2% (inactive) and -9.03%.
On to `O=C(Nc1ccccc1Cl)/C(Cl)=C(\Cl)S(=O)c1ccccc1` (stereo not drawn), for which the inhibition under setting [1] is 95.8% (active) and the inhibition (mutant strain inhibition) is 92.8%.
The corresponding values for `CCOC(=O)c1[nH]ncc1CN1CCCC(C(=O)c2ccc(OC)cc2C)C1` (stereo not drawn) are 3.7% (inactive) and 9.86%.
For the compound `COc1ccc(NC(=S)NCCNC(C)=O)cc1`, the inhibition is, setting by setting: under setting [1], 3.42% (inactive); (mutant strain inhibition) 8.02%.
